In PubChem BioAssay AID1063 (University of Pittsburgh Molecular Library Screening Center, 2008) one finds inhibition data, which are given here for 94 compounds.

Values joined by “and” are separate entries in the source; they are usually repeats but may differ in a detail not shown here. Identical values can stand only once. In all, about 200,000 compounds went through this assay and about 18,000 (9%) were called active. The full list was thinned out, with actives kept by preference. Values without a mark were called inactive. Cut-off read from the data, not from the text of the source: active = inhibition above about 50%; inactive = the rest.

A short description of this assay: antileishmanial activity against promastigotes – primary screen (AID 1063).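 Note: promastigotes grown with compound for 44 hours at 28 °C.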 As to conditions: Leishmania major promastigotes, resazurin fluorescence viability; at 10 µM; hits give high values. A general note: Resazurin is reduced to fluorescent resorufin, in cell work by metabolically active cells.
The term inhibition denotes the change of the read-out against control, counted positive when it falls. `CC(C)N(C(=O)CSc1nc(COc2ccccc2)nc2ccccc12)C(C)C`: the inhibition is 21.6%.
Under `COc1ccc(/C(N)=N/OC(=O)Cc2ccccc2)cc1` stands -6.43%.
As to `COc1ccc(/C=C/C(=O)NC(=S)NN2CCCCC2c2cccnc2)cc1` (centres undefined), the inhibition is 69.9% (active).
For `O=C(Nc1ccc(Cl)cc1)C1c2cccc[n+]2CC(=O)N1Cc1ccc2c(c1)OCO2` (centres undefined), the inhibition is -2.66%.
The same measure for `COc1cc(OC)cc(-c2nnc(N(C)C(=O)c3ccncc3)s2)c1`: -3.83%; for `CCCOc1ccc(NC(=O)CC2C(=O)N(C)C(=S)N2Cc2ccc3c(c2)OCO3)cc1` (centres undefined): 3.31%.
The same measure for `CS(=O)(=O)N(CC(=O)N/N=C/c1ccccn1)c1ccc(Oc2ccccc2)cc1`: 32.9%; for `CC(=O)n1cc([C@@H]2C=C(C(=O)N3CCN(Cc4ccc5c(c4)OCO5)CC3)O[C@H](OCc3ccc(CO)cc3)C2)c2ccccc21`: 78.9% (active).
The same measure for `Cc1ccc(S(=O)(=O)N2CCN(C(=O)c3cccs3)CC2)cc1`: -4.13%; for `CC1(C)CC(CCC(=O)Nc2ccccc2Cl)C(=O)O1` (centres undefined): -7.36%; for `O=C(c1ccccc1)N1CCN(c2ccc([N+](=O)[O-])c(NCc3ccco3)c2)CC1`: 65.6% (active).
On to `C=CCn1c(CC(=O)Nc2cccc(OC)c2)nnc1SCC(=O)NC1CCCCC1`, for which the inhibition is -2.71%.
The same measure for `COC(=O)c1cn(-c2ccccc2)nc1-c1cccnc1`: 1.77%.
The same measure for `O=C(N/N=C/c1ccc(O)cc1)/C(=C/c1ccc([N+](=O)[O-])cc1)NC(=O)c1ccccc1`: -2.54%; for `C=CCO/N=C/C1=C(O)C(C(=O)OC)C(C)(C)CC1=O` (centres undefined): -2.09%; for `Cc1ccc(C(=O)C[n+]2cc(-c3ccccc3)n3c2CCCCC3)cc1`: 101% (active) and 100% (active).
The same measure for `CCCCCN(C(=O)NC(=O)Nc1cccc(C)c1C)S(C)(=O)=O`: -14.4%.
`Cc1nn(C)c(C)c1Sc1ccccc1N`: the inhibition was -5.83%.
Under `OC1CSc2nc3ccccc3n2C1` (centres undefined) stands 0.82%; under `Cc1cc(C)c2cc(CN(Cc3cccs3)Cc3nnnn3CC3CCCO3)c(=O)[nH]c2c1` (centres undefined), 48.9%; under `COC(=O)c1cc(C(=O)N(Cc2ccccc2)c2ccccn2)cc([N+](=O)[O-])c1`, 8.15%.
The same measure for `Cc1ccc2nc(-c3ccncc3)cc(C(=O)Nc3ccc4c(c3)OCCO4)c2c1`: 5.91%.
Under `CC(=O)Nc1ccc(S(=O)(=O)N2CCN(CCCOc3cc(C)ccc3C)CC2)cc1` stands 72.8% (active).
For the compound `C/C(=N\NC(=O)OC(C)(C)C)c1ccc[nH]1`, the inhibition is -3.24%.
The same measure for `O=C(c1snnc1-c1ccccc1)N1CCOCC1`: -3.05%.
As to `O=C(CN1CCCCCC1)NCCN1C(=O)S/C(=C\c2ccccc2Cl)C1=O`, the inhibition was 1.89%.
As for `O=[N+]([O-])c1cccc(Nc2c3ccccc3nc3ccccc23)c1`, the inhibition was 69.1% (active).
Consider `CCCc1cc(=O)[nH]c(SCC(=O)c2cc(C)n(CCC)c2C)n1`, for which the inhibition is 11.3%.
Under `Cc1cccc(-n2c(=O)c3c(C)c(C)sc3n(CC(N)=O)c2=O)c1` stands 4.25%; under `CCOc1ccccc1NC(=O)c1cccnc1`, -2.23%.
For `O=C(CSc1nnc(-c2cccs2)n1-c1ccccc1)NCc1ccco1`, the inhibition is 7.53%.
Turning to `CCNC(=O)COc1cc(C)c(Br)c(C)c1`, the inhibition is -1.41%.
The same measure for `Cc1nc(N)c(Br)c(C)c1Br`: 1.28%; for `Cc1ccc(Nc2nc(-c3sc(NC(=O)c4ccccc4)nc3C)cs2)cc1`: 15.7%; for `CCNc1ccc(C(=O)OCC(=O)N2c3ccccc3NC(=O)C2(C)C)cc1[N+](=O)[O-]`: 54.4% (active).
Turning to `CC(C)(C)CC(C)(C)NCC(O)COCCOc1ccc(Br)cc1` (centres undefined), the inhibition is 96.6% (active).
On to `O=C(COC(=O)c1c2c(nc3ccccc13)/C(=C\c1cccs1)CCC2)Nc1ccccc1Cl`, for which the inhibition was 27.8%.
Under `CCN(C(=O)Cc1nc(N)n[nH]1)C1(C(=O)Nc2ccccc2)CCCCC1` stands -8.2%; under `O=S(=O)(c1ccc(OCC(O)CN2CCN(c3ccccc3Cl)CC2)cc1)N1CCOCC1` (centres undefined), 68.2% (active); under `CSc1ccc(/C=N/N2CCN(Cc3ccccc3Cl)CC2)cc1`, -7.46%.
With `CC(=O)NCCn1c(SCC(=O)Nc2ccc(C)cc2)nc2ccccc2c1=O`, the inhibition is 0.63%.
For the compound `Cc1cc(Br)ccc1NC(=O)C1CCCO1` (centres undefined), the inhibition is -3.76%.
Take `O=C(C1CCN(C2CCN(Cc3ccc4cc(F)ccc4n3)CC2)CC1)N1CCCC1`: the inhibition is 48.3%.
Turning to `c1ccc(-c2cc(N3CCCCC3)c3ccccc3n2)cc1`, the inhibition was 43.1%.
With `CC1CN(CCCOc2ccccc2-c2ccccc2)CC(C)O1` (centres undefined), the inhibition is 88.7% (active).
The same measure for `Cc1cccc(OCCCC(=O)Nc2ccc(S(=O)(=O)N3CCCC3)cc2)c1`: 44.8%.
The same measure for `O=C(CCN1CCN(c2ccccc2)CC1)NNC(=S)Nc1ccccc1`: -9.65%.
As to `Cc1c(C=O)n(C)n(-c2ccccc2)c1=O`, the inhibition was 0.34%.
Under `O=C(Nc1cccc(C(F)(F)F)c1)c1cnccn1` stands 7.19%.
The same measure for `Cc1ccccc1NC(=S)NNC(=O)c1cccc(Br)c1`: -0.99%; for `CCOCCCNCc1ccc(OCc2ccc(F)cc2)c(OC)c1`: 97.1% (active); for `COc1ccc(-c2cc(-c3ccc(N)cc3)nc(N)c2C#N)cc1OC`: -6.13%.
As to `O=C(C1CC1)N1N=C2CCCCC2C1(O)C(F)(F)F` (centres undefined), the inhibition is -9.92%.
With `CCCCCC(=O)Nc1ccc(C(=O)N/N=C/c2ccc([N+](=O)[O-])cc2)cc1`, the inhibition is 34.7%.
Consider `CCOC(=O)N1CCN(C(c2cccnc2)c2ccc3cccnc3c2O)CC1` (centres undefined), for which the inhibition is 100% (active).
`CCC(=O)NC(=S)Nc1ccc(NC(=O)c2ccco2)c(Cl)c1`: the inhibition is -3.46%.
On to `O=C(CSCC(=O)Nc1cccc([N+](=O)[O-])c1)Nc1ccccc1`, for which the inhibition is 4.18%.
Under `Cc1nc2ccccc2c2oc(C(=O)NCC3CCCO3)cc12` (centres undefined) stands 11.4%; under `CCS(=O)(=O)c1ccc(C(=O)NC)c(Cl)c1Cl`, 2.32%.
Under `Cc1cc(OCCCN2CCN(Cc3ccccc3)CC2)ccc1[N+](=O)[O-]` stands 94.3% (active); under `Cc1cc(C)c2c(NC(=O)C3CC3)nn(C)c2n1`, -2.35%.
Under `O=C(NCCc1c[nH]c2ccccc12)c1cc2ccccc2oc1=O` stands 1.33%; under `COc1ccc(C(C(=O)NC2CCCCC2)N(C(=O)CCl)c2ccccc2Cl)cc1` (centres undefined), -1.95%; under `CCOC(=O)Cn1nnnc1C`, -3.4%.
Consider `COc1ccc(NC(=O)CSc2nc(C)cs2)cc1`, for which the inhibition was 8.18%.
Under `CCC(c1nnnn1Cc1ccco1)N(Cc1cc2cc(OC)ccc2[nH]c1=O)C1CCCCC1` (centres undefined) stands 49.5%.
Under `N#C/C=C\Oc1ccc(Cl)cc1N` stands 67.9% (active).
Under `Cc1[nH]c2ccccc2c1C(=O)COC(=O)C(C)C` stands -4.11%; under `COc1cccc(CN(C)CC(=O)Nc2ccccc2C(=O)Nc2ccccc2)c1`, 16.9%; under `Cc1ccc(NC(=O)NC2CCCCC2)cc1S(=O)(=O)N1CCOCC1`, 27.4%.
For the compound `CN(C(=O)CSc1nnc(-c2c[nH]c3ccccc23)o1)C1CCS(=O)(=O)C1` (centres undefined), the inhibition was 0.33%.
Take `COC(=O)C1=C(C)NC(=O)/C1=C/c1ccc(CNS(=O)(=O)c2ccc(C)cc2)o1`: the inhibition was 15.8%.
As for `COC(=O)c1ccc(NC(=O)c2ccccc2NS(=O)(=O)c2ccccc2)cc1`, the inhibition was -3.45%.
With `N#CCSc1nn(-c2ccc(F)cc2)c(=S)s1`, the inhibition is -4.75%.
As for `Cc1[nH]n(-c2cccc(Cl)c2)c(=O)c1/C=N/n1c(C)nc2ccccc2c1=O`, the inhibition was -15.8%.
Regarding `S=C(Nc1cccc(Cl)c1)Nc1ccc2cn[nH]c2c1`, the inhibition is 10.9%.
The same measure for `COC(C(=O)Nc1ccc(S(=O)(=O)Nc2ccc(C)c(C)c2)cc1)c1ccccc1` (centres undefined): 56.7% (active); for `O=c1c(-c2ccccc2)cnc2n1CCS2`: -5.22%; for `CCOC(=O)c1ccccc1NC(=S)N1CCC(C(N)=O)CC1`: 4.08%.
In the case of `Cc1onc(C(=O)NCc2ccc(F)cc2)c1[N+](=O)[O-]`, the inhibition was -5.34%.
Take `CCOc1ccc(S(=O)(=O)Nc2ccncc2)c(C)c1C`: the inhibition is -6%.
Under `c1ccc(-c2nccc(-c3ccc(-n4cnc5ccccc54)cc3)n2)nc1` stands 101% (active); under `COc1ccc(C2=NN(c3ccccc3)C(c3cccs3)C2)cc1` (centres undefined), 44.3%.
The same measure for `CC(C)(C)OC(=O)N/N=C/c1cn(-c2ccccc2)nc1-c1cccnc1`: 21.8%; for `C/C(CC(=O)N1CCN(C=O)CC1)=N\NC(=O)c1ccc(Br)cc1`: -4.54%; for `O=C(COc1ccc([N+](=O)[O-])cc1)Nc1ccc(N2CCCC2)cc1`: 86.2% (active).
The same measure for `Cc1cccc(-c2nc3ccccc3c(=O)n2NC(=O)Cc2ccc(Cl)cc2)c1`: 53% (active); for `O=C(NCCc1ccccc1)c1ccc(OCCOc2ccccc2)cc1`: -1.38%; for `CNC(=S)N/N=C/c1ccc(OCc2ccccc2)c(Br)c1`: 1.78%.
As for `CCN(CC)CCN(C(=O)c1cccc([N+](=O)[O-])c1)c1nc2ccc(OC)cc2s1`, the inhibition was 1.41%.
The same measure for `Cc1ccccc1Nc1nc(N)nc(CSc2nnc3ccccn23)n1`: -7.89%; for `COc1ccc(OCc2n[nH]c(=S)n2N)cc1`: -7.89%.
Take `COc1ccc(NC(=O)CN(C)CC(=O)Nc2cccc(C(F)(F)F)c2)cc1`: the inhibition was 6.17%.
Under `CC(C)(CNC(=O)c1ccc(Cl)c(S(=O)(=O)N2CCc3ccccc3C2)c1)N1CCOCC1` stands 50.3% (active).
